Compounds without any hit were thinned out: in the full panel of roughly 83,000, 20% have a hit.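 Growth was measured after 48 h exposure to one concentration of compound in 96-well plates. Values under 10 count as active.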 Unmarked numbers belong to inactive results. The source made the active and inactive calls.
How the values were obtained:
Assay in all cases: NCI-60 one-dose screen, 48 h (100 = growth as untreated, 0 = no growth, -100 = all killed)
Conditions in all cases: 10 µM unless noted
SR leukemia = test system: SR leukemia
RPMI-8226 leukemia = test system: RPMI-8226 leukemia
OVCAR-8 ovarian = test system: OVCAR-8 ovarian
OVCAR-5 ovarian = test system: OVCAR-5 ovarian
SK-OV-3 ovarian = test system: SK-OV-3 ovarian
IGROV1 ovarian = test system: IGROV1 ovarian
OVCAR-3 ovarian = test system: OVCAR-3 ovarian
HS 578T breast = test system: HS 578T breast
NCI/ADR-RES ovarian = test system: NCI/ADR-RES ovarian
OVCAR-4 ovarian = test system: OVCAR-4 ovarian

## COc1ccc(C2=CC(c3cc(OC)c(OC)c(OC)c3)NC(=O)N2)cc1OC (configuration not stated)
SR leukemia
  growth: 9.57% (active)
RPMI-8226 leukemia
  growth: 4.8% (active)
OVCAR-8 ovarian
  growth: 18.8%
OVCAR-5 ovarian
  growth: 34.6%
SK-OV-3 ovarian
  growth: 23.3%
IGROV1 ovarian
  growth: -17.7% (active)
OVCAR-3 ovarian
  growth: -24% (active)
HS 578T breast
  growth: 7.62% (active)
NCI/ADR-RES ovarian
  growth: 13.7%

## CC(C)(C)NCCC(O)c1cc2c(Cl)cc(Cl)cc2c2cc(C(F)(F)F)ccc12 (configuration not stated)
SR leukemia
  growth: -77.5% (active)
RPMI-8226 leukemia
  growth: -40% (active)
OVCAR-8 ovarian
  growth: -81.1% (active)
OVCAR-5 ovarian
  growth: -83.2% (active)
SK-OV-3 ovarian
  growth: 15.6%
IGROV1 ovarian
  growth: -63.2% (active)
OVCAR-3 ovarian
  growth: -88.7% (active)
HS 578T breast
  growth: -56.9% (active)
NCI/ADR-RES ovarian
  growth: -80% (active)

## CC(=O)Nc1ccc(S(=O)(=O)n2ccc(-c3ccc4c(c3)CCC(C)(C)O4)n2)cc1
SR leukemia
  growth: 56.4%
RPMI-8226 leukemia
  growth: 43.7%
OVCAR-8 ovarian
  growth: 69.4%
OVCAR-5 ovarian
  growth: 96.3%
IGROV1 ovarian
  growth: 68%
OVCAR-3 ovarian
  growth: 74.4%
HS 578T breast
  growth: 102%
NCI/ADR-RES ovarian
  growth: 56.9%

## N=c1ccc2nc3ccc(N)cc3sc-2c1
SR leukemia
  growth: 38.2%
RPMI-8226 leukemia
  growth: 30%
OVCAR-8 ovarian
  growth: 13.5%
OVCAR-5 ovarian
  growth: 48.1%
SK-OV-3 ovarian
  growth: 58.4%
IGROV1 ovarian
  growth: 40.6%
OVCAR-3 ovarian
  growth: 0.418% (active)
HS 578T breast
  growth: 51.9%
NCI/ADR-RES ovarian
  growth: 9.73% (active)

## CCN(CC)CCC(CNc1ccnc2cc(Cl)ccc12)c1ccc(Cl)cc1 (configuration not stated)
SR leukemia
  growth: -13.2% (active)
RPMI-8226 leukemia
  growth: -0.553% (active)
OVCAR-8 ovarian
  growth: 1.27% (active)
OVCAR-5 ovarian
  growth: 22%
SK-OV-3 ovarian
  growth: -12.9% (active)
IGROV1 ovarian
  growth: 33.5%
OVCAR-3 ovarian
  growth: 25%
HS 578T breast
  growth: -66.8% (active)
NCI/ADR-RES ovarian
  growth: 23.4%

## NC1=NN(O)C2=CC([N+](=O)[O-])C=CC2=N1 (configuration not stated)
SR leukemia
  growth: 94.8%
RPMI-8226 leukemia
  growth: 99.2%
OVCAR-8 ovarian
  growth: 99.4%
OVCAR-5 ovarian
  growth: 118%
SK-OV-3 ovarian
  growth: 100%
IGROV1 ovarian
  growth: 120%
OVCAR-3 ovarian
  growth: 99.8%
NCI/ADR-RES ovarian
  growth: 93.4%

## CCCCCCN1CSC(=S)N(CCCCCC)C1
SR leukemia
  growth: 104%
RPMI-8226 leukemia
  growth: 86.5%
OVCAR-8 ovarian
  growth: 103%
OVCAR-5 ovarian
  growth: 112%
SK-OV-3 ovarian
  growth: 107%
IGROV1 ovarian
  growth: 101%
OVCAR-3 ovarian
  growth: 109%
HS 578T breast
  growth: 105%
NCI/ADR-RES ovarian
  growth: 89.9%

## CN1CCN(Cc2ccc(NC(=O)c3cncc(C#Cc4cnc(N)c5ccncc45)c3)cc2C(F)(F)F)CC1
SR leukemia
  growth: 20.6%
RPMI-8226 leukemia
  growth: 18.5%
OVCAR-8 ovarian
  growth: 29.6%
OVCAR-5 ovarian
  growth: 9.45% (active)
SK-OV-3 ovarian
  growth: -12.1% (active)
IGROV1 ovarian
  growth: 4.51% (active)
OVCAR-3 ovarian
  growth: 35.2%
NCI/ADR-RES ovarian
  growth: 71.8%

## O=C(NS(=O)(=O)c1ccccc1)n1cc(-c2ccncc2)c(-c2ccc(Cl)c(O)c2)n1
SR leukemia
  growth: 97.2%
RPMI-8226 leukemia
  growth: 97.4%
OVCAR-8 ovarian
  growth: 105%
OVCAR-5 ovarian
  growth: 116%
SK-OV-3 ovarian
  growth: 102%
IGROV1 ovarian
  growth: 96.8%
OVCAR-3 ovarian
  growth: 117%
HS 578T breast
  growth: 106%
NCI/ADR-RES ovarian
  growth: 102%

## CCCCOc1ccc(/C=C2/SC(N3CCCC3)=NC2=O)cc1
SR leukemia
  growth: 91.1%
RPMI-8226 leukemia
  growth: 84.8%
OVCAR-8 ovarian
  growth: 99.7%
OVCAR-5 ovarian
  growth: 90.1%
SK-OV-3 ovarian
  growth: 96.9%
IGROV1 ovarian
  growth: 95.1%
OVCAR-3 ovarian
  growth: 106%
HS 578T breast
  growth: 116%
NCI/ADR-RES ovarian
  growth: 90.8%

## Cc1ccc(S(=O)(=O)/C(=C\c2ccc(Cl)cc2)C(=O)c2ccccc2)cc1
SR leukemia
  growth: 105%
RPMI-8226 leukemia
  growth: 103%
OVCAR-8 ovarian
  growth: 107%
OVCAR-5 ovarian
  growth: 114%
SK-OV-3 ovarian
  growth: 96.9%
IGROV1 ovarian
  growth: 109%
OVCAR-3 ovarian
  growth: 119%
HS 578T breast
  growth: 119%
NCI/ADR-RES ovarian
  growth: 104%

## COc1ccc(/C=C(\C#N)c2cc(OC)c3c(c2)OCO3)cc1
SR leukemia
  growth: 1.82% (active)
RPMI-8226 leukemia
  growth: 28.6%
OVCAR-8 ovarian
  growth: 24.3%
OVCAR-4 ovarian
  growth: 39%
SK-OV-3 ovarian
  growth: 8.7% (active)
IGROV1 ovarian
  growth: 16.3%
OVCAR-3 ovarian
  growth: -42.7% (active)
HS 578T breast
  growth: 28.5%
NCI/ADR-RES ovarian
  growth: 7.74% (active)

## O=C1NN(C(=O)c2ccc(Cl)cc2)C(c2ccccc2)=N/C1=C\c1ccc(F)cc1
SR leukemia
  growth: 80.2%
RPMI-8226 leukemia
  growth: 60.3%
OVCAR-8 ovarian
  growth: 86.6%
OVCAR-5 ovarian
  growth: 88.8%
SK-OV-3 ovarian
  growth: 97.4%
IGROV1 ovarian
  growth: 87.6%
OVCAR-3 ovarian
  growth: 98.7%
HS 578T breast
  growth: 95.2%
NCI/ADR-RES ovarian
  growth: 66.7%

## CN(C)CCCN(c1nc(C(Cl)(Cl)Cl)ns1)c1nc(C(Cl)(Cl)Cl)ns1
SR leukemia
  growth: 17.1%
RPMI-8226 leukemia
  growth: 9.37% (active)
OVCAR-8 ovarian
  growth: 55.3%
OVCAR-5 ovarian
  growth: 66.5%
SK-OV-3 ovarian
  growth: 86.6%
IGROV1 ovarian
  growth: 36.6%
OVCAR-3 ovarian
  growth: 31.7%
HS 578T breast
  growth: 46%
NCI/ADR-RES ovarian
  growth: 48.8%

## CC(C)(C)n1cc(-c2ccnc(NCCNS(=O)(=O)c3ccc(F)cc3)c2)c(-c2cccc(O)c2)n1
SR leukemia
  growth: 25.5%
OVCAR-8 ovarian
  growth: 62.4%
OVCAR-5 ovarian
  growth: 68.6%
OVCAR-4 ovarian
  growth: 56.2%
SK-OV-3 ovarian
  growth: 79.3%
IGROV1 ovarian
  growth: 68.9%
OVCAR-3 ovarian
  growth: 70.5%
HS 578T breast
  growth: 60.3%
NCI/ADR-RES ovarian
  growth: 61.7%

From PubChem BioAssay (NCI)
